High-throughput results from PubChem BioAssay.
An excerpt weighted towards active compounds, which were near 3.5% of everything screened.
GPR151 ag: human GPR151 activation | activation, % at 11.2 µM | PathHunter beta-arrestin GPR151 cells, luminescence | actives 1% (n = 650,000) | Q8TDV0; in the data active = activation above about 4.9%;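 also: 0% = median of compound wells and 100% = cells with positive control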
Target sequence (Q8TDV0 whole entry, looked up): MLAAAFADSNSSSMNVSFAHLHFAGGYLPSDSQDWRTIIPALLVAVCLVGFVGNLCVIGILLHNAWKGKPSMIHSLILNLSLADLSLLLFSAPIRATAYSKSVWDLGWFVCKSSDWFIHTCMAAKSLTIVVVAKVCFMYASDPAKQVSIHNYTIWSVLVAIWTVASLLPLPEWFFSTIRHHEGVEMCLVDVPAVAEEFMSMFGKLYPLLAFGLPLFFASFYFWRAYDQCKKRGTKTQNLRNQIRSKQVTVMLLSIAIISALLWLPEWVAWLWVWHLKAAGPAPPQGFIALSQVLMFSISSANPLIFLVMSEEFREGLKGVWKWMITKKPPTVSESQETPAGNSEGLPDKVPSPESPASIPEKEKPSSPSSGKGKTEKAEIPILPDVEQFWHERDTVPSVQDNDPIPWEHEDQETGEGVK
TEAD-YAP block: TEAD-YAP interaction inhibition | HEK-TIYL cells, TEAD-Gal4/YAP UAS-luciferase luminescence | inhibition, % at 9.12 µM | actives 1.4% (n = 640,000); in the data active = inhibition above about 32%;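 also: 0% = median of test compound wells and 100% = reference inhibitor wells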
MITF inh: inhibitors of human MITF. O75030. AlphaScreen MITF homodimerization, bead proximity signal. inhibition, % at 2.6 µM. actives 0.91% (n = 650,000); in the data active = inhibition above about 50%;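 also: 0% = vehicle wells with protein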
FBW7 activator: activators of human E3 ligase FBW7. normalized activity (activation), % at 26.1 µM. AID 1259310. AlphaScreen FBW7–phospho-cyclin E peptide binding, activator screen. actives 0.13% (n = 650,000). Q969H0; in the data active = normalized activity above about 1.9%;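 also: purified mutant Fbw7 with reduced substrate affinity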
GPR151 confirm: confirmation of human GPR151 activators. AID 1508609. activation, % at 11.2 µM. GPR151 PathHunter beta-arrestin cells, luminescence, 90 min; % of EA-reagent control over plate median. shares compounds with GPR151 ag. 6,700 tested, under 10 active;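 active = mean percent activation across replicates above the confirmation screen cutoff of 4.91%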
GPR119 ag: GPR119 activation, counter-screen for GPR151 activators; shares compounds with GPR151 ag; GPR119 PathHunter beta-arrestin cells, luminescence, 90 min; 0 = compound-well median, 100 = enzyme-acceptor control; activation, % at 11.2 µM; actives 0.3% (n = 6,700);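 active = mean percent activation in the counterscreen above 29.09%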;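 also: counterscreen on off-target GPR119 to flag nonselective hits from the GPR151 activator screen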
Numbers without * were called inactive; / = not tested or not shown.

SMILES	GPR151 ag	TEAD-YAP block	MITF inh	FBW7 activator	GPR151 confirm	GPR119 ag
CC1=NN(c2cccc3ccccc23)C(=O)C1	-1	8	10	-2	/	/
Cc1ccc(S(=O)(=O)N/N=C/c2cc([N+](=O)[O-])ccc2O)cc1[N+](=O)[O-]	1	0	8	0	/	/
CSCc1csc(NC(=O)c2cccc3ccccc23)n1	0	-2	6	0	/	/
Cc1ccc(C2=NNC(c3ccncc3)S2)cc1 (stereo not drawn)	-1	-12	8	0	/	/
COc1ccc2c3c(cccc13)C(=O)N(O)C2=O	1	12	-17	1	/	/
Cn1c(=O)c2nc(Cl)n(CC(=O)c3ccccc3)c2n(C)c1=O	1	2	2	0	/	/
CC(C)CN(C(=O)c1ccccc1Cl)c1nnc(-c2ccncc2)s1	6.3*	-6	12	-1	0	-2
O=[N+]([O-])c1ccc(S(=O)(=O)N2CCN(Cc3ccccc3F)CC2)cc1	-1	-10	46	0	/	/
CC(=O)COc1ccc2c(C(F)(F)F)cc(=O)oc2c1	-1	4	-23	0	/	/
O=C(c1ccc(S(=O)(=O)Cc2cc(F)ccc2F)c([N+](=O)[O-])c1)N1CCN(c2ccccc2)CC1	1	4	19	0	/	/
N#Cc1cc(Nc2ccccc2N)c([N+](=O)[O-])cc1C#N	-1	10	-9	0	/	/
CC(C)[C@@H](Cn1nc(-c2ccc(F)c(F)c2)ccc1=O)NC(=O)c1ccc(=O)[nH]n1	9.0*	0	6	0	0	5
CCOc1ccccc1C(=O)N/N=C/c1cc([N+](=O)[O-])cc(OC)c1O	-1	-6	-14	0	/	/
Fc1ccc(-n2c(SCCN3CCCC3)nnc2-c2cccnc2)cc1	-1	0	-6	0	/	/
Cc1c(C(=O)OC(C)C)sc(NC(=O)c2ccccc2F)c1C#N	5.8*	-3	-1	0	0	0
COc1ccc(CNc2ncc(-c3ccc(N4CCN(C)CC4)nc3)n3ccnc23)cc1	0	-4	4	0	/	/
O=C(c1ccc(Cl)cc1)c1cc(NC(=O)c2cc(Br)cc(Br)c2O)ccc1Cl	8.2*	7	3	0	1	-3
COc1cccc(OC)c1C(=O)Nc1ccc(I)cn1	1	-1	0	0	/	/
Cc1ccc(CN2CCN(Cc3nc4ccccc4n3C)CC2CCO)cc1 (stereo not drawn)	19*	-2	14	0	0	2
O=C1NC(=O)C(=Cc2ccc(OCc3ccccc3)c(C(=O)O)c2)C(=O)N1	5.6*	7	11	-1	0	-1
CCc1nc(-n2nc(C)cc2N)c2c3c(sc2n1)CCC3	-2	-4	-4	0	/	/
COc1ccccc1CN1CCN(C(=O)c2ccc(F)cc2)CC1	0	-8	38	0	/	/
CCCc1nc(N)c(C#N)c(-c2ccc(OCc3ccccc3)cc2)c1CC	0	2	-1	0	/	/
CCOC(=O)c1c(N)sc(-c2ccccc2)c1Cc1ccccc1	1	-1	-7	0	/	/
c1cc(CNc2nc3nonc3nc2NC2CC2)c2cc[nH]c2c1	5.5*	-1	10	0	0	8
SMILES	GPR151 ag	TEAD-YAP block	MITF inh	FBW7 activator	GPR151 confirm	GPR119 ag
COc1ccc(OC)c2c1sc(=NC(=O)c1ccco1)n2C	5.3*	-13	-15	0	1	6
COc1ccc(/C=C/C(=C(\C#N)C(N)=C(C#N)C#N)C2CC2)cc1	-1	-8	-11	0	/	/
COc1ccc2c(-c3ccccc3)cc3nnnn3c2c1	5.3*	-4	7	0	0	-7
CCCNc1nc(-c2c(C)nn(C)c2C)nc2c1ncn2-c1ccsc1	-1	23	0	0	/	/
CCOC(=O)c1c(NC(=O)c2cccc([N+](=O)[O-])c2C)sc(C(C)=O)c1C	3	12	0	0	/	/
Cc1c(Cl)cccc1N1CC(c2nc3ccccc3[nH]2)CC1=O (stereo not drawn)	5.6*	8	-2	0	0	3
CCc1ccc(NC(=O)CSc2nc3ccccc3c(=O)n2CCc2ccccc2)cc1	5.8*	-2	-6	0	-1	-12
CC1CCCCC1NC(=O)Cn1nc(-c2ccc(Cl)cc2)ccc1=O (stereo not drawn)	5.6*	4	4	0	1	-4
Cc1ccc2cccc(OS(=O)(=O)c3ccccc3C)c2n1	2	6	-4	1	/	/
O=C1Nc2ccccc2Oc2cc([N+](=O)[O-])cc(Oc3ccc(Br)cc3)c21	11*	4	5	0	1	1
CCOC(=O)CSc1nnc(NC(=O)c2c(-c3ccccc3Cl)noc2C)s1	-1	2	12	0	/	/
COc1cccc(CN2CCNC(=O)C2CC(=O)N(C)Cc2nc(C)cs2)c1OC (stereo not drawn)	5.7*	-3	-13	0	-1	-17
CCCCOC(=O)C1=C(C)NC(=O)NC1c1ccc(OCCC)cc1 (stereo not drawn)	0	20	5	0	/	/
C[C@@H]1CN(Cc2nnnn2CC(=O)N2CCCCCCC2)C[C@H](C)O1	1	-14	-2	0	/	/
CC1CCC(C(C)C)C(OC(=O)CSc2nnnn2C)C1 (stereo not drawn)	0	-4	-13	0	/	/
OC(COc1ccccc1CNC1CCOCC1)CN1CCc2ccccc2C1 (stereo not drawn)	3	2	-7	0	/	/
Cc1nccn1CCNC(=O)c1ccc(F)c(F)c1	9.9*	8	-5	0	0	-9
Cc1ccc(C2=N/C(=C/c3ccc([N+](=O)[O-])cc3)C(=O)O2)cc1	7.9*	2	-7	0	0	-8
CCCCOc1ccc(/C=C/C(=O)N2CCCCC2)cc1	5.6*	-38	3	0	1	-7
O=C(NC1=NCCS1)c1sc2cc(F)ccc2c1Cl	7.4*	/	/	/	1	-5
O=[N+]([O-])c1ccc(C2Nc3ccccc3S(=O)(=O)N2Cc2ccccc2)cc1 (stereo not drawn)	6.7*	-3	3	0	0	-6
CCOc1ccc2c(c1)c(=O)c(C(=O)c1ccccc1)cn2CC(=O)Nc1ccccc1	6.3*	-5	14	0	0	1
O=C(c1ccc(COc2ccc(Cl)cc2)cc1)N1CCOCC1	-3	-48	15	0	/	/
CC1=C(C#N)C(=O)N(C)C(=O)/C1=C/c1ccc(-c2ccccc2C(=O)O)o1	0	3	20	0	/	/
O=C1CCCN1CCCNc1nc(-c2csc3ccccc23)nc2c1ncn2-c1ccsc1	1	12	8	0	/	/
Cc1ccc(S(=O)(=O)NNC(=O)CSc2nc(N(C)C)nc(N(C)C)n2)cc1	0	4	-5	0	/	/
O=C(Nc1ccccc1)N1CCC(CO)(CCc2ccccc2)CC1	9.9*	-3	6	0	0	2
